From PubChem BioAssay
Results filed as inconclusive are left out. Active and inactive are the calls of the source.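 How the source made its calls, unless noted: active means cell viability at or below a set limit in both duplicate runs, the limit being the all-compound median minus 4 SD (cut at about 23% in these data, passing the limit was not always enough); inconclusive means no clear call, values can overlap the other calls; inactive means the rest.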

Experiments:
[1] = reducers of endogenous Her2 protein level, primary screen, SKBR3 breast tumor cells, AlphaScreen, ATP viability (AID 461;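 active means Her2 level under about 52% in both replicate screens, with viability over 70% of control, limit read from the data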;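 on Her2 level: lower value means less Her2 protein in the cells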;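 on viability: percent of carrier control wells set as 100% viability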); conditions: 18-24 h, measured here: SKBR3 viability, ATP luminescence, at 10 µM
[2] = target: Receptor tyrosine-protein kinase erbB-2 (Homo sapiens) (UniProt P04626); assay: as above; conditions: 18-24 h, at 10 µM, stronger effect = lower value
[3] = SK-BR-3 cell growth inhibitors, pilot screen, 24 h, human (AID 572;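 active means viability at or below 10% of carrier control in both of two separate runs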;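 further: compound exposure lasted between 18 and 24 h rather than exactly 24 h; 100% = carrier-treated control wells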); conditions: SK-BR-3 viability, CellTiter-Glo luminescence, at 10 µM, stronger effect = lower value
[4] = HUVEC growth inhibition – cell-based, human, primary screen (AID 575;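 active means viability at or below 30% in both replicate assays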;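 further: 100% = median of untreated cell wells with 0.1% DMSO on each plate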); conditions: HUVEC proliferation, CellTiter-Glo luminescence, 72 h; at 10 µM; stronger effect = lower value
[5] = growth inhibitors of H69AR lung tumor, primary screen, human, duplicate replicates (AID 580;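 active means viability at or under a set limit in both replicates, limit being median viability minus 3 SD, cut at about 48% in these data, passing the limit was not always enough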;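 further: 100% = mean luminescence of untreated wells and 0% = no signal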); conditions: H69AR lung tumor cells viability, ATP luminescence, 72 h; at 10 µM; stronger effect = lower value
[6] = reversal of MRP1-mediated doxorubicin resistance, pilot screen, H69AR cells, doxorubicin co-treatment (AID 601;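 active means viability loss from added drug above about 55%, and viability with drug at most 40%, in both replicates, limit read from the data, passing the limit was not always enough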); conditions: CellTiter-Glo, 72 h, at 10 µM; for differential viability (reversal): stronger effect = higher value
[7] = 384-well plate pilot, post-Golgi transport modulator project, inhibition of yeast transport mutant growth (AID 636; in the data active means inhibition above about 31%); conditions: absorbance 615 nm, about 18 h, stronger effect = higher value
[8] = growth suppression of yeast trafficking mutant, preliminary HTS, modulators of trafficking downstream of Golgi apparatus project, 1536-format plate, OD 615 nm (AID 637; in the data active means inhibition above about 30%); conditions: yeast transport mutant growth, absorbance 615 nm, 18 h; stronger effect = higher value
[9] = OD615 S. cerevisiae growth inhibition, permissive medium, pilot counter-assay, permissive growth control for S. cerevisiae lifespan shortening project (AID 705;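 active means growth inhibition above 25% in both replicates, a cutoff set 3 SD above the mean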); conditions: OD615, 24 h, at 10 µM, stronger effect = higher value
[10] = Restrictive medium S. cerevisiae growth inhibition, OD615, pilot screen of yeast lifespan reduction project, restrictive growth control (AID 706;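 active means growth inhibition above a set limit, 3 SD over mean compound inhibition, in both replicates, cut at about 43% in these data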;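 further: modified DeaD lifespan yeast strain shifted to restrictive glucose medium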); conditions: OD615, 48 h, at 10 µM, stronger effect = higher value
[11] = viability gain of MRP-1-high H69AR cells under doxorubicin, pilot screen, MRP-1 activator project, CellTiter-Glo, duplicate (AID 807;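 active means viability increase at or above a cutoff of the median across tested compounds plus 3 SD, cut at about 8.5% in these data, passing the limit was not always enough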;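 further: compound pretreatment 18-22 h then 72 h combined with doxorubicin; 0% = doxorubicin alone and 100% = vehicle without doxorubicin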); conditions: H69AR viability with doxorubicin, CellTiter-Glo luminescence; at 10 µM; stronger effect = higher value
[12] = growth suppression of beta-catenin knockout HCT116, pilot screen, human colon tumor cells (AID 823); conditions: CellTiter-Glo, 60 h, at 10 µM, stronger effect = lower value;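 further: 0% = wells killed by 20 µM Hyamine and 100% = untreated DMSO cell wells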
[13] = growth suppression of PTEN-deleted HCT116, pilot screen, cell-based, HCT116 clonal line, CellTiter-Glo (AID 824;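 active means viability at or below 27.92% in each of two runs, the all-compound median minus 4 SD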;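 further: 0% = 20 µM Hyamine control and 100% = vehicle cell control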); conditions: 60 h, at 10 µM, stronger effect = lower value
[14] = inhibitors of the yeast RAM network, pilot screen, dse1pr::URA3 reporter, 5-FOA selection (AID 869;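 active means inhibition over a set limit, the all-compound mean plus 3 SD, in both replicate runs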;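 further: 0% = DMSO wells with no growth and 100% = 10 µM 1-NA-PP1 with full growth; RAM network block rescues cells from 5-FOA so hits raise OD615 growth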); conditions: S. cerevisiae dse1pr::URA3 5-FOA growth, OD615, 2 d; at 10 µM; stronger effect = higher value; strain carries analog-sensitive mutant Cbk1 kinase
[15] = RAM signaling pathway blockade in yeast – S. cerevisiae, Pdr1DBD-CYC8 efflux-inhibited sensitized strain, primary screen (AID 1298;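 active means RAM network inhibition above 8.4% in each of two replicates, 3 SD over the compound average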;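 further: 0% = DMSO untreated cells without growth and 100% = 10 µM 1-NA-PP1 full growth; higher means more yeast growth rescued from 5-FOA killing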); conditions: S. cerevisiae cbk1-as DSE1-URA3 strain, 5-FOA growth OD615, 2 d; at 50 µM; stronger effect = higher value
[16] = H69AR cells + 2 uM doxorubicin, measured here: viability with 2 uM doxorubicin, stronger effect = lower value
[17] = H69AR cells, compound alone cytotoxicity

Receptor tyrosine-protein kinase erbB-2 (Homo sapiens), sequence (P04626 whole entry, looked up): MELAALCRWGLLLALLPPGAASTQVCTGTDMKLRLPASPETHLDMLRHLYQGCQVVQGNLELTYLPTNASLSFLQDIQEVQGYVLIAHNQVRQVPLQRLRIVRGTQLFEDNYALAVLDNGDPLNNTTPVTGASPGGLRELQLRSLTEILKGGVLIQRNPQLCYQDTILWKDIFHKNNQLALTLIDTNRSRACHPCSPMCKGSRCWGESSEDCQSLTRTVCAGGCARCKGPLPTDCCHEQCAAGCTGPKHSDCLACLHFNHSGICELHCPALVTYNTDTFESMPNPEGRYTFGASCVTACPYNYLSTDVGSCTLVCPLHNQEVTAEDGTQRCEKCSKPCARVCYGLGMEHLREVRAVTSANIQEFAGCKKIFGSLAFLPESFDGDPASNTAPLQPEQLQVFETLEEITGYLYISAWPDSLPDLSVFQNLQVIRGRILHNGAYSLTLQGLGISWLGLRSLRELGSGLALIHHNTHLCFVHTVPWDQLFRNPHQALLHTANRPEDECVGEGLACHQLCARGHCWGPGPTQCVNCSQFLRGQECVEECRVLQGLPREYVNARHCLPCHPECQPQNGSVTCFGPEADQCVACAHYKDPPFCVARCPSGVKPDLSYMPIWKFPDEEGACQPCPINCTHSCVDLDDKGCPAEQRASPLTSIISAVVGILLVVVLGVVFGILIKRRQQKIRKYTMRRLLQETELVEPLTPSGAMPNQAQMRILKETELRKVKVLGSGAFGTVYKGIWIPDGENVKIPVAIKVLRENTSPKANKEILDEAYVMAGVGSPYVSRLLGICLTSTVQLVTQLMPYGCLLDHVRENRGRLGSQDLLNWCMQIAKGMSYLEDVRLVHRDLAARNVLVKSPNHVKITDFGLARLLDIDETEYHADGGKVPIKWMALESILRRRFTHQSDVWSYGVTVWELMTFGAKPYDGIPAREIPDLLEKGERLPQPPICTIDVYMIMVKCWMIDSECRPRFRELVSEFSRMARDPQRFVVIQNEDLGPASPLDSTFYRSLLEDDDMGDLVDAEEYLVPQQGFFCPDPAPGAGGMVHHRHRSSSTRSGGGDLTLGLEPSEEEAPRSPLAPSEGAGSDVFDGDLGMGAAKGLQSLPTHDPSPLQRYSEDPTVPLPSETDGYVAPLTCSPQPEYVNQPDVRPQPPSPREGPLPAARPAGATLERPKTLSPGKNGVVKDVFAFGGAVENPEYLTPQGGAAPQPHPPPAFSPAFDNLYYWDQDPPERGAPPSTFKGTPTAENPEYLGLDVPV

Compound	viability [1] [%]	Her2 level [2]	viability [3]	viability [4]	viability [5]	differential viability (reversal) ([6]; H69AR cells + 2 uM doxorubicin)	viability [6, 16] [%]	viability [6, 17] [%]	inhibition [7]	inhibition [8]	growth inhibition [9]	growth inhibition [10]	viability increase [11]	viability [12]	viability [13]	inhibition [14]	RAM network inhibition [15]
Cn1c(=O)c2c(nc(CN3CCN(Cc4ccccc4)CC3)n2Cc2cccc(Cl)c2)n(C)c1=O	93.5	81.5% (inactive)	93.5% (inactive)	69.9% (inactive)	57.7% (inactive)	36.9% (inactive)	20.9	57.7	-6.67% (inactive)	5.5% (inactive)	3.47% (inactive)	-0.975% (inactive)	-2.86% (inactive)	60.8% (inactive)	58.7% (inactive)	1% (inactive)	4.53% (inactive)
CC(=O)c1sc(NC(=O)C2COc3ccccc3O2)nc1C (stereo not given)	102	97.5% (inactive)	102% (inactive)	80.7% (inactive)	89.2% (inactive)	11.4% (inactive)	77.8	89.2	4.1% (inactive)	3.5% (inactive)	-8.75% (inactive)	-3.37% (inactive)	-1.12% (inactive)	99.4% (inactive)	99% (inactive)	0.05% (inactive)	-0.31% (inactive)
Cc1cc(NC(=O)c2cccc(S(=O)(=O)N3CC(c4ccccc4)CC3=O)c2)no1 (stereo not given)	92	97.5% (inactive)	92% (inactive)	98.8% (inactive)	97.6% (inactive)	6.25% (inactive)	91.3	97.6	-6.4% (inactive)	3.33% (inactive)	-15.3% (inactive)	-8.59% (inactive)	1.83% (inactive)	96.8% (inactive)	90.5% (inactive)	1.83% (inactive)	5.71% (inactive)
CCOC(=O)c1ccccc1NC(=O)CSc1nccn1C	89	94% (inactive)	89% (inactive)	94% (inactive)	108% (inactive)	15.5% (inactive)	92.7	108	0.91% (inactive)	-3.44% (inactive)	-4.88% (inactive)	3.13% (inactive)	-1.73% (inactive)	102% (inactive)	98.2% (inactive)	1.55% (inactive)	1.28% (inactive)
COc1cc2c(cc1OC)C(c1ccc(C)o1)CC(=O)N2 (stereo not given)	81.5	87.5% (inactive)	81.5% (inactive)	86.2% (inactive)	89.4% (inactive)	9.42% (inactive)	80	89.4	-0.13% (inactive)	4.33% (inactive)	-3.98% (inactive)	1.56% (inactive)	-4.72% (inactive)	80% (inactive)	78.2% (inactive)	1.21% (inactive)	0.73% (inactive)
CCC(C)NC(=O)c1cn(CC)c2ccc(S(=O)(=O)N(C)C)cc2c1=O (stereo not given)	87	84% (inactive)	87% (inactive)	85.7% (inactive)	78.9% (inactive)	-11.6% (inactive)	90.6	78.9	-4.53% (inactive)	-2.33% (inactive)	2.96% (inactive)	14.4% (inactive)	-2.73% (inactive)	92.4% (inactive)	93.4% (inactive)	-0.32% (inactive)	1.7% (inactive)
CN(CC(=O)N1CCCCC1)S(=O)(=O)c1cccc2cccnc12	99	104% (inactive)	99% (inactive)	91.5% (inactive)	97.5% (inactive)	1.62% (inactive)	95.8	97.5	-0.4% (inactive)	-1.8% (inactive)	-4.94% (inactive)	9.9% (inactive)	-2.03% (inactive)	94.6% (inactive)	94.7% (inactive)	0.26% (inactive)	1.14% (inactive)
Cc1occc1C(=O)N1CCN(c2ncccn2)CC1	87	118% (inactive)	87% (inactive)	99.6% (inactive)	95.8% (inactive)	8.91% (inactive)	86.9	95.8	2.56% (inactive)	-5.83% (inactive)	-15.2% (inactive)	-1.04% (inactive)	-0.73% (inactive)	101% (inactive)	91.9% (inactive)	1.98% (inactive)	1.89% (inactive)
COc1cccc(C2=NOC(C(=O)Nc3cc(C)nn3-c3ccccc3)C2)c1OC (stereo not given)	93	91% (inactive)	93% (inactive)	68.7% (inactive)	28.6% (active)	-43.9% (inactive)	72.5	28.6	2.31% (inactive)	-1.83% (inactive)	1.31% (inactive)	12% (inactive)	-5.04% (inactive)	68.3% (inactive)	60.2% (inactive)	2.12% (inactive)	-0.06% (inactive)
COc1ccc(-c2nc(CS(=O)CC(=O)NCc3ccccn3)c(C)o2)cc1 (stereo not given)	103	92.5% (inactive)	103% (inactive)	92.9% (inactive)	92.9% (inactive)	8.14% (inactive)	84.8	92.9	-3.47% (inactive)	-2.46% (inactive)	-3.15% (inactive)	18% (inactive)	-1.58% (inactive)	95.9% (inactive)	98.5% (inactive)	1.57% (inactive)	5.75% (inactive)
